In the library only some 21% were active in any assay of this set; here they are far more common.
SARS PLP yeast = blocks SARS-CoV papain-like protease in a yeast assay. S. cerevisiae expressing SARS-CoV PLpro, growth rescue. Potency, µM (titrated, usually from 32.9 µM), most hits filed as activators. 0.19% of 330,000 active; note: nearly all actives have a fitted effect of over 55% in size
Shiga toxin inh = Shiga toxin inhibition | AID 2315 | Vero cells, Shiga toxin protein synthesis inhibition reporter | inhibition, % at 38.7 µM | 9.2% of 290,000 active; in the data active = inhibition mostly above about 28%, no sharp cut-off; inactive = mostly below about 43%
Pf growth 48h = P. falciparum growth inhibition at 48 hours (one generation). P. falciparum luciferase growth in erythrocytes, 48 h. Potency, µM (titrated, usually from 28.7 µM), actives largely listed as inhibitors. 5.9% of 310,000 active. AID 504832; active = well fitted inhibition curve with a large enough effect; inconclusive = small, poorly fitted or top-dose-only effect, or another doubt; inactive = no such curve, though single readings can be large or run the other way
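Luciferase-expressing parasites in RBCs, 2% Hct / 0.1% parasitemia final; RPMI 1640 + 0.5% Albumax; 37 C, 5% CO2, one generation; luminescence read-out, lower signal = inhibition.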
Pf growth 96h = P. falciparum growth inhibition at 96 hour, primary screen for plastid delayed-death inhibitors; P. falciparum luciferase reporter growth, 96 h; 6.9% of 320,000 active; Potency, µM (highest dose often 28.7 µM), actives largely listed as inhibitors; active = well fitted inhibition curve with a large enough effect; inconclusive = small, poorly fitted or top-dose-only effect, or another doubt; inactive = no such curve, though single readings can be large or run the other way
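Plates of compound plus infected erythrocytes (2% hematocrit, 0.05% parasitemia final) incubate 96 hours, 37 C, 5% CO2. Detection reagent added; reduced luminescence from the parasites' luciferase reporter flags inhibition.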
CHX counter = counter-screen hit for Shiga toxin inhibitors, cycloheximide. cell reporter, cycloheximide protein synthesis inhibition counterscreen. max response, %. 12% of 300,000 active; in the data active = max response mostly above about 13%, no sharp cut-off; inactive = mostly below about 14%; note: read at 38.3 µM for the half of the compounds with a filed dose
NS1 function inh = influenza NS1 inhibition; AID 2326; Potency, µM (highest dose often 46.1 µM); 0.4% of 270,000 active; note: actives are rising curves; nearly all actives have a fitted effect of over 50% in size
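Recovery from NS1-induced slow growth read by OD600 in budding yeast switched to galactose assay medium (pH 6.0, -URA) at 1:100 dilution. Compound 23 nl per well; the matching strain lacking NS1 serves as control.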
Large screens that a line does not name were inactive; ! = repeats disagree. Unless noted, calls come from the whole dose curve.

Cc1ccc(S(=O)(=O)N2CCN(C3CCN(Cc4ccccc4)CC3)CC2)cc1	none
CC1=C(C(=O)OCc2ccc3c(c2)OCO3)C(c2cccc([N+](=O)[O-])c2)NC(=O)N1 (stereo not drawn)	none (no result: NS1 function inh)
Cc1ccc2c(c1)[nH]c1c(=O)n(Cc3ccco3)cnc12	CHX counter 21
COc1cc(/C=N/NC(=S)NC2CC3CCC2C3)ccc1O (stereo not drawn)	Pf growth 96h inconclusive, CHX counter 34
Cc1ccc(C(=O)NC2=NCCS2)cc1	Shiga toxin inh 85, CHX counter 34
O=[N+]([O-])c1ccc(/C=C/c2ccc3cccc([N+](=O)[O-])c3n2)cc1	CHX counter 21.8
COc1cc(C(=O)N2CCN(S(=O)(=O)c3cccs3)CC2)cc(OC)c1C	Pf growth 48h inconclusive, Pf growth 96h inconclusive
Cc1ccc(CNCC(O)(c2ccccc2)c2ccc(Cl)cc2)cc1 (stereo not drawn)	Pf growth 48h 0.828µM, Pf growth 96h 1.65µM (no result: NS1 function inh)
CCOC(=O)[C@H]1[C@H]2COc3ccccc3[C@@H]2N2C(=O)c3cc(OC)c(OC)cc3NC(=O)[C@@]12C	Pf growth 48h inconclusive, Pf growth 96h inconclusive (no result: Shiga toxin inh, CHX counter, NS1 function inh)
Nc1nnnn1/N=C/c1cccc(Oc2ccccc2)c1	Pf growth 96h 7.38µM
CCC1Nc2ncnc(N3CCN(c4ccccc4)CC3)c2N(Cc2ccc(OC)cc2)C1=O (stereo not drawn)	Pf growth 48h 12µM, Pf growth 96h 12µM (no result: Shiga toxin inh, CHX counter, NS1 function inh)
CSC1=NC(=O)/C(=C\c2cccc3ccccc23)S1	none (no result: NS1 function inh)
Cc1c(N(C(=O)c2ccccn2)C2(C(=O)NC3CCCC3)CCCCC2)c(=O)n(-c2ccccc2)n1C	Pf growth 48h inconclusive, Pf growth 96h inconclusive (no result: NS1 function inh)
O=C(c1ccccc1)N1CCN(C(=S)NCc2ccco2)CC1	none (no result: NS1 function inh)
COc1cccc(OCc2nnc(SCC(=O)NNC(=O)C3CCCCC3)n2C)c1	Pf growth 96h 13µM (no result: NS1 function inh)
Cn1c(C(=O)NCCCN2CCN(c3ccccc3F)CC2)cc2c(=O)n(C)c3ccccc3c21	Pf growth 96h 9.3µM (no result: Pf growth 48h)
O=C(Nc1nc(-c2cccnc2)cs1)c1ccc([N+](=O)[O-])cc1	Pf growth 48h 4.7µM, Pf growth 96h 12µM
COc1ccc(N(CC(=O)Nc2cc(C(=O)O)ccc2C)S(=O)(=O)c2c(C)noc2C)cc1	none
Cc1ccc(S(=O)(=O)N2CCN(C(=O)COC(=O)c3ccc(Cl)nc3)CC2)c(C)c1	none (no result: Shiga toxin inh, CHX counter, NS1 function inh)
COc1ccc(N2CCN(C(=O)NCc3ccc(C)cc3)CC2)cc1	none
O=C(CSc1ccc(-c2ccco2)nn1)NC1CCCCC1	none (no result: NS1 function inh)
C=CCN=c1scc(-c2ccc(F)cc2)n1/N=C/c1ccccn1	Shiga toxin inh 90.0, Pf growth 48h inconclusive, Pf growth 96h inconclusive, CHX counter 19.3
Cc1ccc(C(=O)Nc2nccc(-c3cccs3)n2)cc1	CHX counter 28.0
Cc1ccc(C(NC(=O)NN2CCN(C)CC2)C(Cl)Cl)cc1F (stereo not drawn)	Shiga toxin inh 79, CHX counter 32
CCOc1ccc(C(=O)NCC2CCCO2)cc1OCC (stereo not drawn)	Pf growth 96h inconclusive
COc1cc2ccccc2cc1C(=O)Nc1nccs1	Shiga toxin inh 49, CHX counter 27
Cc1ccc(Cl)cc1NC(=O)C1CCCN(S(C)(=O)=O)C1 (stereo not drawn)	Pf growth 96h 10µM
CCCS(=O)(=O)C/C(N)=N/OC(=O)c1ccccc1Cl	none
C[C@H]1C(=O)N(C)CCN1C(=O)c1cccc(OC2CCN(CC(C)(C)C)CC2)c1	none
COc1ccc(S(=O)(=O)N2CCC(C(=O)Nc3cc(Cl)ccc3N3CCOCC3)CC2)cc1OC	Pf growth 48h inconclusive, Pf growth 96h inconclusive (no result: Shiga toxin inh, CHX counter, NS1 function inh)
O=C(CCC1CCCN(C(=O)COc2ccccc2)C1)N1CCN(c2ccccn2)CC1 (stereo not drawn)	Pf growth 48h 10µM
CCC(=O)NC(c1cccs1)c1cc(Br)c2cccnc2c1O (stereo not drawn)	Pf growth 48h 0.93µM, Pf growth 96h 2.9µM (no result: Shiga toxin inh, CHX counter, NS1 function inh)
COc1ccccc1OCCC(=O)OCC(=O)c1c(N)n(C)c(=O)n(C)c1=O	none
CSc1ccc(CN2CCC(n3nccc3NC(=O)CCCc3ccccc3)CC2)cc1	Pf growth 96h inconclusive
CCc1nc(SCc2ccc(F)cc2)[nH]c(=O)c1C#N	none
CCOc1ccc(NC(=S)NN(C)C(=S)Nc2ccc(OCC)cc2)cc1	none
Cc1cccc(OCCCN2CCCCCC2)c1	none
O=C(COC(=O)CCc1nc2ccccc2s1)Nc1nc(-c2ccccc2)cs1	Shiga toxin inh 47, CHX counter 18
CCCCOCC(O)CN1CCN(C(C)=O)CC1 (stereo not drawn)	Pf growth 96h 8.28µM
CC(=O)N1N=C(c2ccccc2O)CC1c1cccs1 (stereo not drawn)	none
CCCCOC(=O)c1ccc(NC(=S)N2CCN(c3ncc4c(=O)c(C(=O)O)cn(CC)c4n3)CC2)cc1	Pf growth 48h 2.6µM, Pf growth 96h 1.3µM
COc1ccc(OC)c(C2C(C(=O)Nc3cccnc3)=C(C)NC3=C2C(=O)CCC3)c1 (stereo not drawn)	none
CCN(CC)CC(O)c1ccc(C2CCCC2)cc1 (stereo not drawn)	Pf growth 48h 10µM, Pf growth 96h 13µM
Cc1cccc2cccnc12	none (no result: Shiga toxin inh, CHX counter, NS1 function inh)
CS(=O)(=O)C1=NSC2=NC(=O)/C(=C\c3ccc(OC(=O)c4ccco4)c(Br)c3)C(=N)N21	Pf growth 96h inconclusive
CCCCOc1ccc(C2CC(=O)NC2=O)cc1 (stereo not drawn)	Shiga toxin inh 67, CHX counter 36 (no result: Pf growth 96h)
CCc1cc(=O)oc2cc(OC(C)C(=O)NCC3CCC(C(=O)O)CC3)c(Cl)cc12 (stereo not drawn)	Pf growth 96h inconclusive
COc1ccc(C(=O)/C=C2/C(=O)Nc3ccccc32)cc1OC	Pf growth 48h inconclusive
Cc1nnc(NC(=O)c2ccncc2)s1	Pf growth 96h inconclusive (no result: Pf growth 48h)
COc1ccc(C(=O)C2CCCN(C(=O)CSC)C2)cc1OC (stereo not drawn)	Pf growth 96h 13µM
CCc1nnc(NC(=O)CN2CCN(Cc3ccccc3Cl)CC2)s1	none
O=C(Nc1ccccc1F)OC1CN2CCC1CC2 (stereo not drawn)	none
Cc1nnc(SCC(=O)Nc2cccnc2Cl)s1	none (no result: Shiga toxin inh, CHX counter, NS1 function inh)
COc1cc(NC(=O)CN2C(=O)COc3ccc(S(=O)(=O)N4CCCC4)cc32)cc(OC)c1	Pf growth 48h inconclusive, Pf growth 96h 0.41µM
COc1ccc(-c2cc(C(=O)N3CCN(c4ccccc4)CC3)no2)cc1	Shiga toxin inh 93, CHX counter 37
O=C(N/N=C/c1sc(=O)[nH]c1-[n+]1ccc2ccccc2c1)c1ccccc1[O-]	Shiga toxin inh 48, CHX counter 27
OC(CNC1CCCCCCC1)c1ccccc1 (stereo not drawn)	Pf growth 48h inconclusive, Pf growth 96h inconclusive (no result: NS1 function inh)
Cc1ccccc1C(=O)NNC(=S)Nc1cccc(C(F)(F)F)c1	Pf growth 96h inconclusive, CHX counter 28
Cc1ccccc1NCC(=O)N/N=C/C(Br)=C/c1ccccc1	none (no result: Pf growth 96h)
O=C(N/N=C/c1ccc(F)cc1)c1ccc(OCc2ccccc2)cc1	Pf growth 48h inconclusive
CC(=O)Oc1ccc(CCC(C)OC(C)=O)cc1 (stereo not drawn)	SARS PLP yeast inconclusive

Screens as filed in PubChem.
